Assay outcomes as filed in PubChem.
Peg3 promoter = Peg3 promoter activity inhibition | AID 588405 | hit rate 1.7% among 360,000 | inhibition, % at 20 µM | HeLa PEG-Prom luciferase reporter, luminescence, overnight;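 active = inhibition of at least 50% at 20 µM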
PAX8 reporter = lowers PAX8-driven luciferase in RMG-I cells; RMG-I TPO-luciferase reporter, SteadyGlo, 24 h; inhibition, % at 12.6 µM; hit rate 1.2% among 360,000;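 active = mean replicate inhibition at least 60% with every replicate also reaching 60%; inconclusive = only one of the two criteria is met; inactive = mean below 60% and not all replicates reaching 60%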;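 note: luciferase light reporting Pax8 driven TPO promoter activity; plate controls were median of neutral control wells for no effect and mitoxantrone controls for full effect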
LMP1 NFkB inh = inhibitors of Epstein-Barr LMP1-induced NF-kappaB reporter; LMP1-induced NF-kappaB luciferase reporter cells, luminescence; inhibition, % at 12.5 µM; hit rate 0.69% among 350,000; AID 504558; in the data active = inhibition above about 41%; inconclusive = no clear call, values can overlap the other calls;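 note: 0% = neutral control wells and 100% = reference inhibitor control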
HIF-2a block = blocks HIF-2a reporter activity | inhibition, % at 18.8 µM | AID 624352 | hit rate 0.72% among 360,000 | 786-0 RCC cells HIF-2a reporter, luciferase luminescence, overnight;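 active = inhibition of the luminescence signal of 40% or more relative to plate controls, in a single-dose primary screen at 18.75 µM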
Shn3 3UTR inh = Schnurri-3 reporter inhibition in Clone20 osteoblasts; Clone20 osteoblast Shn3 3'UTR firefly luciferase, 24 h; inhibition, % at 12.5 µM; hit rate 0.52% among 360,000;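 active = mean inhibition of at least 75% with every replicate also reaching 75%; inconclusive = mean inhibition at least 75% but some replicate below; inactive = mean inhibition below 75%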;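 note: 0% = median of neutral control wells and 100% = pilot-screen positive control compound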
MITF TRPM1 inh = inhibitors of MITF-driven TRPM1 promoter in melanoma cells; AID 488899; inhibition, % at 12.5 µM; SK-MEL-5 TRPM1 promoter luciferase, 24 h; hit rate 0.83% among 330,000;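 active = mean inhibition across replicates of 60% or more, whatever share of single replicates reaches that level; inconclusive = some that reach 60%, reason not given; inactive = mean inhibition across replicates below 60%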
Numbers without * were called inactive; ? = inconclusive; / = not tested or not shown. An excerpt weighted towards active compounds, which were near 2.8% of everything screened.

SMILES | Peg3 promoter | PAX8 reporter | LMP1 NFkB inh | HIF-2a block | Shn3 3UTR inh | MITF TRPM1 inh
C[C@@H]1CN([C@@H](C)CO)C(=O)c2ccccc2-c2ccccc2CO[C@@H]1CN(C)Cc1ccccc1C(F)(F)F | / | 45 | / | / | / | /
NC(Cc1ccc(F)cc1)c1csc(Nc2ccc(C(F)(F)F)cn2)n1 (centres undefined) | 95* | 8 | / | 7 | 19 | /
CC(=O)N[C@@H]1CC[C@@H](CCNC(=O)C2CCCC2)O[C@@H]1CO | / | -5 | / | / | / | /
COC(=O)C1=C(C)N(Cc2ccccc2)C(=NCc2ccco2)N[C@H]1c1cccc(F)c1 | -8 | 6 | 0 | 10 | -1 | -3
C[C@H](CO)N1C[C@H](C)[C@H](CN(C)Cc2ccc(C(=O)Nc3ccccc3N)cc2)Oc2c(NS(=O)(=O)c3ccccc3)cccc2C1=O | / | 29 | / | / | / | /
Cc1cc(NCCCCCCCNc2cc(C)nc3cc([N+](=O)[O-])ccc23)c2ccc([N+](=O)[O-])cc2n1 | 102* | 33 | 79* | 33 | 86* | ?
COc1cc(/C=N/NC(=O)c2ccc3c(c2)OCO3)ccc1O | -106 | -4 | -3 | -71 | -28 | -15
CCN(CC)C(=O)[C@H]1C[C@H](CC(=O)NCc2ccc(OC)c(OC)c2)C(=O)N2CCc3c([nH]c4cc(CCC(=O)N(C)C)ccc34)[C@]12C | -13 | -4 | -1 | 10 | -7 | -2
COC(=O)C[C@H]1CC[C@H](N)[C@@H](CO)O1 | / | -4 | / | / | / | /
CSC(=N/N=C(\N)c1cnccn1)SC | -31 | -11 | 43* | -17 | -16 | 3
O=C(C[C@H]1C/C=C\CC[C@H](Cc2ccc(F)cc2)C(=O)O[C@@H](c2ccccc2)CNC1=O)N[C@@H](CO)Cc1ccccc1 | 66* | 1 | 5 | 17 | 26 | 1
CCC(=O)c1cc2c(C)cc(=O)oc2c(C)c1OC(=O)C(C)C | -1 | 72* | -3 | -14 | 8 | -12
Cc1cc(C(=O)Nc2cccc3c2O[C@@H](CN(C)C(=O)Nc2cccc4ccccc24)[C@@H](C)CN([C@H](C)CO)C3=O)n(C)n1 | / | 15 | / | / | / | /
CCOC(=O)C1(Cc2ccc(OC)cc2)CCN(C(=O)CN2CCCCC2=O)CC1 | -29 | 92* | -5 | -32 | -12 | -9
O=C(/C=C/c1ccccc1)c1ccc(NC2=NCCCS2)cc1 | -131 | -109 | -22 | -177 | -2 | -31
O=C(Oc1ccc([N+](=O)[O-])cc1)c1cccnc1 | 12 | 7 | 3 | 7 | -10 | -5
c1ccc(C[C@H]2CNCCN2CCc2cccc3ccccc23)cc1 | 16 | -8 | -2 | 7 | -11 | -9
COc1ccc(C#Cc2ccc([C@H]3[C@@H](CO)N4CCCCN(C(=O)Nc5cccc(F)c5)C[C@@H]34)cc2)cc1 | / | 15 | / | / | / | /
COc1cccc(C#Cc2cnc3c(c2)C(=O)N([C@H](C)CO)C[C@@H](C)[C@H](CN(C)C(=O)C2CCOCC2)O3)c1 | / | 3 | / | / | / | /
CC(=O)c1cccc(NC2c3ccccc3C(=O)N2Cc2ccco2)c1 (centres undefined) | 6 | 7 | 2 | 7 | 56 | 17
CN(C)c1ccc(CNCCC(Cc2ccccc2)c2ccco2)cc1 (centres undefined) | 50* | 20 | -7 | 5 | 56 | 0
O=C(/C=C/Nc1cccc(C(F)(F)F)c1)C(F)(F)F | 15 | / | 65* | 5 | -19 | -3
COc1ccccc1-c1cn(CC[C@H]2CC[C@@H](NC(=O)C3CCOCC3)[C@H](CO)O2)nn1 | / | -8 | / | / | / | /
COc1ccc(S(=O)(=O)N[C@H]2CC[C@@H](CC(=O)NCCc3ccccc3)O[C@H]2CO)cc1 | / | 0 | / | / | / | /
CC(=O)N(C)C[C@@H]1[C@@H](c2ccccc2)[C@H](CO)N1C(=O)C1CCC1 | / | -6 | / | / | / | /
SMILES | Peg3 promoter | PAX8 reporter | LMP1 NFkB inh | HIF-2a block | Shn3 3UTR inh | MITF TRPM1 inh
CS(=O)(=O)c1ccc(-c2cc(NC=O)c3ncc(-c4ccc(F)cc4)n3c2)cc1 | 29 | 68* | / | -46 | -5 | /
COc1ccccc1C(c1c(N)n(C)c(=O)n(C)c1=O)C(C)[N+](=O)[O-] (centres undefined) | 4 | 1 | / | 12 | 4 | /
CCOc1cccc(/C=C/c2ccc3cccc(O)c3n2)c1OC | -18 | 1 | -2 | -331 | 1 | -8
CC(Oc1ccc(F)cc1)C(=O)Nc1nc(-c2ccccn2)cs1 (centres undefined) | 55* | 69* | 14 | 11 | 62 | 65*
COc1ccc(CN(C)C[C@@H]2Oc3c(NC(=O)Nc4c(C)noc4C)cccc3C(=O)N([C@H](C)CO)C[C@H]2C)cc1 | / | -7 | / | / | / | /
C[C@@H]1CN([C@H](C)CO)C(=O)Cc2cc(NC(=O)CCCCCC(=O)Nc3ccccc3N)ccc2O[C@@H]1CN(C)Cc1ccc(C(F)(F)F)cc1 | / | 69* | / | / | / | /
COc1ccccc1C(CCNCc1ccc(N(C)C)cc1)c1ccc(OC(C)C)cc1 (centres undefined) | 107* | 38 | -24 | 2 | 93* | 77*
O=C(c1ccc(Cl)cc1)N1CCN(CCOc2ccccc2)CC1 | 9 | 10 | 47* | -10 | 13 | 4
C=CC(=O)Nc1cccc(Oc2ccnc(Nc3ccc(N4CCN(C)CC4)cc3)n2)c1 | 52* | 74* | 35 | 59* | 66 | 28
COc1ccccc1Nc1nc(N)nc(CCl)n1 | 26 | 105* | -6 | 5 | -13 | 9
CC(=O)Nc1cccc(-c2cc(NC=O)c3ncc(-c4cccc(C(C)=O)c4)n3c2)c1 | 44 | 81* | / | 14 | -57 | /
C#CC[N+](C)(C)CCCCCCCCCCCC | 87* | 87* | 18 | 39 | 77 | 72*
COc1ccccc1-c1ccc2c(c1)O[C@H](CN(C)Cc1ccc3c(c1)OCO3)[C@@H](C)CN([C@H](C)CO)S2(=O)=O | / | 46 | / | / | / | /
Cc1cccc2c(CC(=O)Nc3ccccc3)noc12 | 0 | 64* | -1 | 6 | -8 | -1
O=C(O)c1cccnc1 | 8 | 5 | 85* | 9 | -10 | -8
NC(=O)c1nc(-c2ccco2)nc2c1[nH]c(=O)n2-c1ccc(Cl)c(Cl)c1 | 80* | -8 | -50 | 17 | -2 | 5
Cn1cc(-c2ccccc2C(N)=O)c(=O)c2cc(Cl)ccc21 | 8 | 35 | -3 | 3 | -3 | 9
O=C(C[C@H]1CC[C@@H]2[C@H](COC[C@@H](O)CN2Cc2ccc(F)cc2)O1)NCc1ccccc1Cl | / | 92* | / | / | / | /
